# Data published in PubChem BioAssay (NCATS).
# Unmarked numbers belong to inactive results. Records with an inconclusive call do not appear. Activity calls are given as the source filed them. Unless noted, calls follow the shape of the dose curve; as a rule, active = well fitted curve in either direction with a large enough effect (not every such curve was filed as active); inconclusive = small, poorly fitted or top-dose-only effect, or another doubt; inactive = flat fitted curve, though single readings scatter.
# How the values were obtained:
# [1] = target: Lysosomal acid glucosylceramidase (Homo sapiens) (UniProt P04062); experiment: Glucocerebrosidase-p2 (AID 348; in the data active = potency below about 10 µM; also: potency is read from the fitted curve at half-maximal effect); details: purified GBA, blue fluorogenic substrate, 40 min
# Summary of the method: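 Normal human glucocerebrosidase (0.2 nM) with blue fluorogenic substrate (80 uM final) in citrate/phosphate pH 5.9 with 10mM sodium taurocholate, 0.01% tween-20; 40 min RT, NaOH/glycine stop; fluorescence Ex 365/Em 440; AC50 from a titration from 0.6 nM upwards.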
# [2] = NFAT Signaling Pathway (AID 444); details: Jurkat NFAT-bla M1, carbachol, beta-lactamase ratio, 5 h; at 7.69 µM (top of the series) unless noted;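 also: carbachol stimulus at about its EC50 of 1 µM final; % is scaled to controls: 0 for no effect and ±100 for the full control effect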
# Summary of the method: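 Read-out: CCF4 FRET ratio (460 nm/530 nm) after 1 h RT dye loading, used for %activity and AC50 from titration series. Cells: Jurkat NFAT-β-lactamase/M1 line, treated with compound plus 1 uM carbachol for 5 h, 37 °C.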
# [3] = Stat Signaling Pathway (AID 446); details: ME-180 SIE beta-lactamase reporter, IL-6 stimulated, 5 h; at 7.69 µM (top of the series) unless noted;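 also: ME-180 cervical cancer cells given 40 pM IL-6 alongside compound; SIE-controlled beta-lactamase reporter measured as 460/530 nm FRET emission ratio; % is scaled to controls: 0 for no effect and ±100 for the full control effect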
# Summary of the method: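 Emission at 460 and 530 nm (excitation 405 nm) reports SIE-controlled beta-lactamase in ME-180 cells. Cells received compound with 40 pM IL-6 for 5 hrs at 37 C; data scaled between 300 pM IL-6 and 125 nM JAK-inhibitor controls.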
# [4] = target: Glucocorticoid receptor (Homo sapiens) (UniProt P04150); experiment: GR-GFP Redistribution (AID 450;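 active = compounds whose dose series gives a full or clear partial fitted curve of increased nuclear translocation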; also: potency is read from the fitted curve at half-maximal effect); details: U2OS GR-GFP nuclear translocation, laser cytometry, 2 h
# [5] = target: Glucocorticoid receptor (Homo sapiens) (UniProt P04150); experiment: GR-EFC Redistribution (AID 451; calls by dose curve; also: potency is read from the fitted curve at half-maximal effect); details: CHO-K1 GR-EFC translocation, beta-gal luminescence, 2 h
# Summary of the method: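 Translocation of GR-ED fusion to nuclear EA restores b-gal, read by luminescence after 1 h room-temperature detection. Engineered CHO-K1 biosensor cells, 1,000/well, exposed 2 h at 37 C to titrations up to 46 uM final.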
# [6] = target: Mitogen-activated protein kinase 10 (Mus musculus) (UniProt Q61831); experiment: JNK3 AlphaScreen Assay (AID 530); details: JNK3 lysate, c-Jun phosphorylation; series mostly up to 11.4 µM;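 also: kinase came from lysate of stimulated human HepG2 cells; signal reports phosphorylation of biotinylated GST-cJun 1-79 at Ser73 with 10 µM ATP; % is scaled to controls: 0 for no effect and ±100 for the full control effect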
# Summary of the method: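 qHTS titrations with 15 min compound pre-incubation before adding ATP (10 uM final). Read-out: AlphaScreen of Ser73-phosphorylated biotin-GST-cJun using HepG2 lysate JNK3 activated by IL-1β and TNFα.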
# [7] = target: 3',5'-cyclic-AMP phosphodiesterase 4B (Homo sapiens) (UniProt Q07343); experiment: qHTS Assay for Inhibitors of PDE-IV (AID 607; active = well fitted activation curve with a large enough effect in the main read-out, with a control signal flat, not every such curve was filed as active; also: % of control where 0% means no effect); details: HEK293 ACTOne CNG channel cells, membrane potential fluorescence; series mostly up to 22.9 µM
# Summary of the method: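 The readout is membrane depolarisation from a cAMP-sensing CNG channel, detected with a potential dye at ex 535/em 590. Cells were HEK293-derived (endogenous PDE-IV) at 1000 cells/well, titrated up to 22.9 uM final.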
# [8] = target: Cytochrome P450 1A2 (Homo sapiens) (UniProt P05177); experiment: p450-cyp1a2 (AID 410; calls by dose curve; also: potency is read from the fitted curve at half-maximal effect); details: recombinant CYP1A2, luciferin-ME demethylation, luminescence; series mostly up to 11.4 µM
# Summary of the method: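 O-Demethylation of luciferin 6' methyl ether by human CYP1A2 is monitored as luciferase luminescence. Substrate sits at Km (100uM); enzyme is 20nM. Values are scaled to 57 uM furafylline as maximal inhibition.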
# [9] = target: Cytochrome P450 3A4 (Homo sapiens) (UniProt P08684); experiment: qHTS Assay for Activators of Cytochrome P450 3A4 (AID 885; active = well fitted curve in the direction sought with a large enough effect; an effect the other way counts as inactive or inconclusive; also: nearly all actives have a fitted effect of over 65% in size); details: recombinant CYP3A4, Luciferin-PPXE luminescence, 60 min; series mostly up to 11.4 µM
# Summary of the method: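 Activators are scored by enhanced luminescence from CYP3A4 conversion of luciferin-PPXE (25uM, equal to KM) to luciferin, after 60 min at RT with an NADPH-regenerating system.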
# [10] = Confirmation and Secondary Assay for Modulators of Hemoglobin Beta Chain Splicing at IVS2 654 locus (AID 910; active = well fitted curve in the direction sought with a large enough effect; an effect the other way counts as inactive or inconclusive;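 also: HeLa cells stably carrying EGFP split by mutant beta-globin IVS2-654 intron; per-well total GFP intensity by laser scanning cytometry after 2-day treatment; % of control where 0% means no effect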); details: HeLa EGFP-654 splicing reporter, GFP fluorescence, 48 h; series mostly up to 38.3 µM
# Summary of the method: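 Readout: per-well total peak green fluorescence (488 nm ex, 500–520 nm em) from objects 5–250 µm, reflecting correct splicing of an EGFP-654 reporter. Compounds were applied for 2 days at 37 °C to overnight-plated HeLa EGFP-654 cells; controls were DMSO and 500 nM IVS2-654 PNA.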
# [11] = Confirmation and Secondary Assay for Modulators of Hemoglobin Beta Chain Splicing at IVS2 705 locus (AID 930; active = well fitted curve in the direction sought with a large enough effect; an effect the other way counts as inactive or inconclusive;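 also: HeLa cells stably expressing the EGFP-705 splicing reporter; GFP fluorescence per well restored by corrected splicing of the IVS2-705 intron in EGFP; % of control where 0% means no effect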); details: HeLa EGFP-705 splicing reporter, GFP fluorescence, 48 h; series mostly up to 38.3 µM
# Summary of the method: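 First, HeLa EGFP-705 cells are seeded at 500/well in Optimem with 2% FCS and left overnight. Next, compound or DMSO is added for 2 days. Finally wells are laser-scanned and total peak GFP intensity scored.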
# [12] = qHTS Assay for Identification of Small Molecule Agonists for Hypoxia Response Element Signaling Pathway (AID 914; active = well fitted activation curve with a large enough effect in the signal ratio, with a control signal flat, not every such curve was filed as active; the % refers to the signal ratio; also: potency is read from the fitted curve at half-maximal effect; as to activation: % of control where 0% means no effect); details: ME-180 (cervical carcinoma) HRE-bla reporter, beta-lactamase ratio, CoCl2, 17 h; activation: stronger effect = higher value
# Summary of the method: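 Positive modulation of EC50 CoCl2-induced hypoxia response element signaling is measured in ME-180 cells with a beta-lactamase reporter. Compounds are titrated, incubation runs 17 hours, and %Activity derives from the blue/green ratio.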
# Sequence of 3',5'-cyclic-AMP phosphodiesterase 4B (Homo sapiens) (Q07343 whole entry, looked up): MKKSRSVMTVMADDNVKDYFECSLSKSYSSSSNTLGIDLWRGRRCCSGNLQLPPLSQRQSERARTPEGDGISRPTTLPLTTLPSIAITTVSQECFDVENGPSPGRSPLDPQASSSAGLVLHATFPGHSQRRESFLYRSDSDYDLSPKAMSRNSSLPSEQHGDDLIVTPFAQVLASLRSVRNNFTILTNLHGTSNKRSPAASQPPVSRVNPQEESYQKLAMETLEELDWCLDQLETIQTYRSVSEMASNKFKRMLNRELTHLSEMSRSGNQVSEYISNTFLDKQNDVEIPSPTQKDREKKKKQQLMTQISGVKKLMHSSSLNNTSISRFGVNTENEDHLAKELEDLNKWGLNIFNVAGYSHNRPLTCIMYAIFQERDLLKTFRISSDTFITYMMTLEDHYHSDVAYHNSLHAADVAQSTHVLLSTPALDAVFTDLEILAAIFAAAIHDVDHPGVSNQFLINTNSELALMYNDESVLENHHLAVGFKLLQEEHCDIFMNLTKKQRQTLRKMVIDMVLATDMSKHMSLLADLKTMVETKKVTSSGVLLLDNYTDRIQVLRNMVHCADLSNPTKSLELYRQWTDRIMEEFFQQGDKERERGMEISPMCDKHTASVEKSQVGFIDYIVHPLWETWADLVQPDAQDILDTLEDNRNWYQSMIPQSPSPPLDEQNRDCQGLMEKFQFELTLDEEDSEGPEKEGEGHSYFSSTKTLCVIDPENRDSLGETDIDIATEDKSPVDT
# Sequence of Lysosomal acid glucosylceramidase (Homo sapiens) (P04062 whole entry, looked up): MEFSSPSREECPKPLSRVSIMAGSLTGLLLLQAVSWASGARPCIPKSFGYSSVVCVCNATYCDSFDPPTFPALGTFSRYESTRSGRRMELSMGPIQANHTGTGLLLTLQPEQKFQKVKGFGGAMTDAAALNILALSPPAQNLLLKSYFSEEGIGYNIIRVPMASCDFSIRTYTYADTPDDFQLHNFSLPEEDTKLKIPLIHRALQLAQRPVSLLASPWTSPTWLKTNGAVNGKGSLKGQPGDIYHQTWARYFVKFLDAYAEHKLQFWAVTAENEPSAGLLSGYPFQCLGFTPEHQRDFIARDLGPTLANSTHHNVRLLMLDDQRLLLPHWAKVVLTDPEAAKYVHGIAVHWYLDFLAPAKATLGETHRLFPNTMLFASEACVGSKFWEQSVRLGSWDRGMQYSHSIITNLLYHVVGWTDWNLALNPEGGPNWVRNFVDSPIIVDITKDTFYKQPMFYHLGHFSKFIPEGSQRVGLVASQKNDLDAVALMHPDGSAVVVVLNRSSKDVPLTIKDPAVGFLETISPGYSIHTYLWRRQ
# Sequence of Glucocorticoid receptor (Homo sapiens) (P04150 whole entry, looked up, the tested form may be a part): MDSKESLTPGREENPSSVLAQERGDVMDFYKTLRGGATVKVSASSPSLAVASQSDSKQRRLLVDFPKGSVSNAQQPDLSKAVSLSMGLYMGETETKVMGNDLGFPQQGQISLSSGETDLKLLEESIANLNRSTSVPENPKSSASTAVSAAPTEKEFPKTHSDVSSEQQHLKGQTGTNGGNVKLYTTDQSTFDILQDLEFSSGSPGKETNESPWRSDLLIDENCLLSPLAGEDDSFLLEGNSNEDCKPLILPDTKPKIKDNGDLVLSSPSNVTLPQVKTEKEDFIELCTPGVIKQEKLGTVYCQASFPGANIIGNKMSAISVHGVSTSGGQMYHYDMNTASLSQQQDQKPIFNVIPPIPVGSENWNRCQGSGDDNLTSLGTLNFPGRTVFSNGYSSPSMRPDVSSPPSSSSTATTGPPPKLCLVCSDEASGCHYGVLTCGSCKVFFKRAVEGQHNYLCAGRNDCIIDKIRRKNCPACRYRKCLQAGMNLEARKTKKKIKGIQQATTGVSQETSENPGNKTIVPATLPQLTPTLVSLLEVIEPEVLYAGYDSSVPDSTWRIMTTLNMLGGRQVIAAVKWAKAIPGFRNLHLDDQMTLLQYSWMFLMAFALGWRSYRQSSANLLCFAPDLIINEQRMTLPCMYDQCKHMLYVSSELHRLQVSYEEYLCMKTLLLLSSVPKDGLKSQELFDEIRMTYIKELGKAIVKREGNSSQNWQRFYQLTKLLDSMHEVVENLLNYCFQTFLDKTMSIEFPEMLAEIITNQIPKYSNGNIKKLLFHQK
# Sequence of Cytochrome P450 3A4 (Homo sapiens) (P08684 whole entry, looked up): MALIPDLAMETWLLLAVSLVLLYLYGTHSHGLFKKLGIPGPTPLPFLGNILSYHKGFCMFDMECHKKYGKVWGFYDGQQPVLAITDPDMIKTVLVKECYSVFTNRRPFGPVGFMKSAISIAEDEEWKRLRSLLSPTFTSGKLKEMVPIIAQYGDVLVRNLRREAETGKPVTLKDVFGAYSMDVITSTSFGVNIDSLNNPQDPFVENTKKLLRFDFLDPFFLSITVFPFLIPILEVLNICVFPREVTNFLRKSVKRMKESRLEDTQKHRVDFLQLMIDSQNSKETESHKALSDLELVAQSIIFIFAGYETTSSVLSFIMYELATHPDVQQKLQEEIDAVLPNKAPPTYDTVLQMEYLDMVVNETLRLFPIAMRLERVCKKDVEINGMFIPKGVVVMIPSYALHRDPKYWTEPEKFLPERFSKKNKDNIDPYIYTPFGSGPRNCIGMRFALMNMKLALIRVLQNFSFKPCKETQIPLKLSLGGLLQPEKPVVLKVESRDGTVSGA
# Sequence of Cytochrome P450 1A2 (Homo sapiens) (P05177 whole entry, looked up): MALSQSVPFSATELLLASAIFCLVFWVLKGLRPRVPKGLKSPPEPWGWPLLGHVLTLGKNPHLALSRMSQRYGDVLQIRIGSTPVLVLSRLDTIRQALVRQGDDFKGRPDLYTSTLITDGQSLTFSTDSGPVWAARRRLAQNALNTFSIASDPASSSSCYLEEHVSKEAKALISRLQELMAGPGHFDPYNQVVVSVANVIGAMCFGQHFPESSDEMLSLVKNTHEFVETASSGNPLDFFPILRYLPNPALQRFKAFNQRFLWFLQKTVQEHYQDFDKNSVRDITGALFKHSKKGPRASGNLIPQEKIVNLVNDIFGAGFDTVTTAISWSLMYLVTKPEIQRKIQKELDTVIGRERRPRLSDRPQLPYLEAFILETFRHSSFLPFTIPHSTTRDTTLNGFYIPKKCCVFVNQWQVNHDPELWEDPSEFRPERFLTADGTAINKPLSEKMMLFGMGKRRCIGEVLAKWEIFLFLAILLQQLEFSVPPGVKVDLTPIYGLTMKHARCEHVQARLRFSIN
SMILES,Potency [1] [µM],"activity change, negative = inhibition [2] [%]","activity, negative = inhibition [3] [%]",Potency [4] [µM],Potency [5] [µM],Potency [6],Potency [7],Potency [8],Potency [9],outcome [10],outcome [11],activation [12] [%],Potency [12]
O=C(O)c1ccc(NCc2nc3cc4ccccc4cc3[nH]2)cc1,> 11.4,14.2,-2.42,> 46,> 9.22,inactive,inactive,,,,,,
Cc1cccc(CNc2nc(-c3cccnc3)nc3ccccc23)c1,> 11.4,,,> 46,> 46,inactive,,0.631 µM (active),inactive,inactive,inactive,,
Cc1cccc(Cl)c1NC[C@H](O)CN1CCN(C)CC1,> 11.4,-10.1,6.35,> 46,> 9.22,,inactive,,,,,,
N#CCCn1c(=O)c(-c2ccc(F)cc2)nc2cnc(Oc3ccccc3)nc21,> 11.4,-6.96,-5.37,> 9.22,> 46,inactive,inactive,,,,,,
Cc1noc(C)c1C(=O)N1CCC[C@@]2(CCN(c3cccc(-c4ccccc4)c3)C2)C1,> 11.4,-20.7,-22.2,,> 46,inactive,inactive,,,,,,
O=c1c(CCc2ccccc2)nc2cnc(Oc3ccccc3)nc2n1C[C@H]1CCCO1,> 11.4,-10.8,-18.9,> 9.22,> 46,,inactive,,inactive,,,-12.6,
Cc1cc2ncn(CC(=O)O)c2cc1C,> 11.4,1.45,8.76,> 46,> 9.22,inactive,inactive,,,,,,
COc1cccc(Nc2ncc3nc(-c4ccccc4)c(=O)n(C4CC4)c3n2)c1,> 11.4,-5.16,28.4,> 9.22,> 46,inactive,inactive,,,,,,3.16 µM (active)
O=C(O)c1c(-c2nccc3ccccc23)[nH]c(-c2ccccc2)c1S(=O)(=O)O,> 11.4,12,-1.38,> 46,> 9.22,inactive,inactive,,,,,,
